GLP1R cytotox – cytotoxic in the GLP-1 receptor inverse agonist counter-screen | Potency, µM (doses to about 38.3 µM), inactives show at the top dose activity change, negative = inhibition, hits mostly inhibitors | HEK293 cAMP-luciferase reporter cells, luminescence, 24 h | hit rate 0.13% among 410,000;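 note: loss of luciferase light is scored as toxicity; % is set by controls: 0 for no effect and ±100 for the full control effect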
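Step one: seed cells (200 cells/uL, DMEM with 10% Nu serum, 1% pen-strep). Step two: 12-hour incubation at 37 deg C. Step three: pin 23 nL compound, incubate 24 hr. Step four: add luciferase reagent, read luminescence 12 min later.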
ClpP mod – qHTS Assay for Activators of ClpP; purified B. subtilis ClpP, FRET peptide cleavage, 20 min; Potency, µM (doses to about 57.5 µM), for the others: at the top dose activity change, negative = active; hit rate 1.9% among 340,000; AID 651965, 2013; active = well fitted falling curve with a large enough effect; inconclusive = small, poorly fitted or top-dose-only effect; inactive = no such curve, though single readings can be large or run the other way; note: the source files actives as falling curves though it sought activators and does not explain the sign; nearly all actives have a fitted effect of over 65% in size
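Purified B. subtilis ClpP, 10 microg/mL final in Tris/HCl pH8 with KCl, BSA, glycerol and Tween-20, cleaved an Abz/nitrotyrosine-quenched decapeptide. Fluorescence (ex 320, em 430) was read at 0 and 20 min at room temperature. Delta was normalized to 5.8 microM ADEP and DMSO/no-enzyme controls.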
GLP-1R agonist – GLP-1 receptor (human) agonism; P43220; HEK293 GLP-1R CRE-luciferase, luminescence, 4-6 h; cells express a hypersensitive GLP-1R form; Potency, µM (highest dose often 45.6 µM), for inactives: top-dose activation, hits mostly activators; hit rate 0.007% among 380,000; AID 624172; note: % of control where 0% means no effect
Target sequence (P43220 whole entry, looked up): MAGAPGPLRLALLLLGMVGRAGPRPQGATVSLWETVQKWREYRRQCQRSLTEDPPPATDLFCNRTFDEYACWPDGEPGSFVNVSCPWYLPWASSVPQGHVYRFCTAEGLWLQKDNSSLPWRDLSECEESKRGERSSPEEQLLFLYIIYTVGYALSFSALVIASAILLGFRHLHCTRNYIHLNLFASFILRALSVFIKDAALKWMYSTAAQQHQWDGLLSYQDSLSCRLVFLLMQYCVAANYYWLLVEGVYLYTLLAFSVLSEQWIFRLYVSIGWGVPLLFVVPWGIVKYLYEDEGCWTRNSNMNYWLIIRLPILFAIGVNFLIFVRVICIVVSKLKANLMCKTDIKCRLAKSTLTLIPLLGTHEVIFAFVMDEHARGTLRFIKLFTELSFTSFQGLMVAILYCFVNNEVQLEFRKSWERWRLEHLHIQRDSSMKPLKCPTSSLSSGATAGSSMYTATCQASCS
GLP-1R inv ag – acts as inverse agonist at human GLP-1 receptor | P43220 | HEK293 GLP-1R CRE-luciferase, luminescence, 24 h; GLP-1R form is constitutively active | Potency, µM (series often up to 38.3 µM), inactives show at the top dose activity change, negative = inhibition, hits mostly inhibitors | hit rate 1.6% among 410,000 | AID 624417; note: % is set by controls: 0 for no effect and ±100 for the full control effect; nearly all actives have a fitted effect of over 55% in size
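qHTS in 1536-well format: reporter HEK293 cells expressing constitutive GLP-1R activity in DMEM + 10% Nu serum, 24 hr with compounds at 37 deg C, luminescence read after 12 min with detection reagent.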
An asterisk follows results filed as active; ? = inconclusive; / = no result given. Only some compounds are listed: those with a hit (about 3.2% of all), similar ones and a draw of the others. Unless noted, calls come from the whole dose curve; as a rule, active = well fitted curve in the direction sought with a large enough effect; inconclusive = small, poorly fitted or top-dose-only effect, or another doubt; inactive = no such curve, though single readings can be large; an effect the other way counts as inactive or inconclusive. Potency is the fitted concentration of half-maximal effect.

SMILES | GLP1R cytotox | ClpP mod | GLP-1R agonist | GLP-1R inv ag
O=S(=O)(c1ccccc1)c1nc(-c2ccco2)oc1SCc1ccc(F)cc1 | 10.0% | -9.7% | / | 0.2%
CC(CNC(=O)c1ccc(Cn2c(=O)c3cccn3c3cccnc32)cc1)c1ccccc1 (centres undefined) | 3.4% | ? | / | 16.0%
CCCOC1CCCN(C(=O)c2ccc(OC3CCN(C(=O)COC)CC3)cc2)C1 (centres undefined) | 10µM* | -4.2% | -5.6% | 11.2µM*
COc1cc(/C=N/NC(=O)c2ccccn2)ccc1OC(=O)c1ccccc1Br | 11.2µM* | -9.6% | -29.7% | ?
CC(C)OC(=O)CSc1nc(Cc2ccccc2)nc2ccccc12 | 4.4% | -2.6% | 15.5% | 12.6µM*
COc1cccc(-c2ccc(C#N)c(OC(=O)c3c(Cl)cccc3Cl)n2)c1 | -2.5% | 15.8µM* | 18.4% | ?
COc1cc2c(=O)n(Cc3ccccc3)c(=O)n(CC(=O)NCCc3ccccc3)c2cc1OC | 4.0% | 28.2µM* | -1.6% | 13.3%
CCOC(=O)CSc1ccc(-c2nc3cc(C)c(C)cc3[nH]2)cn1 | -6.0% | 31.6µM* | 1.3% | 0.0%
CC(=O)c1cccc(NC(=O)CC2SC(N3CCCCC3)=NC2=O)c1 (centres undefined) | -7.1% | -3.3% | -0.3% | 2.5%
O=C(CC(Nc1ccccc1Cl)C(=O)O)c1ccccc1 (centres undefined) | -8.3% | -0.8% | -0.7% | -27.9%
Cc1ccc(S(=O)(=O)c2cn(Cc3cccc(F)c3)c3cc(N4CCCC4)c(F)cc3c2=O)cc1 | 1.0% | 3.55µM* | / | 13.1%
COc1cc2c(c(OC)c1)C(c1cc(OC)c(OC)c(OC)c1)CC(=O)N2 (centres undefined) | 1.0% | 0.0% | 7.0% | 14.1%
CCN(CCNC(=O)C1CCN(Cc2nc(-c3ccc(Cl)cc3)oc2C)CC1)c1ccccc1 | ? | 2.6% | -4.9% | 2.51µM*
Cc1ccc(OCc2nc3ccccc3n2Cc2ccccc2Cl)cc1 | -2.6% | 1.3% | -4.8% | 12.6µM*
Cc1ccc(SCc2nc(-c3ccc(C(=O)NCC(C)c4ccccc4)cc3)oc2C)cc1 (centres undefined) | 0.2% | 4.1% | / | 4.47µM*
CCn1c(C(=O)NCc2cccc(Br)c2)cc2oc3ccccc3c21 | 0.8% | 4.2% | / | ?
CCOC(=O)c1c(CN2CCN(CCO)CC2)n(-c2ccccc2)c2cc(Br)c(O)cc12 | ? | / | 15.7% | 2.24µM*
CC(C)CCn1c(Sc2nc3ccccc3o2)nc2c1c(=O)[nH]c(=O)n2C | 5.4% | 1.5% | -0.1% | 4.47µM*
Cc1cc(C(=O)NCc2ccccc2)c(=O)[nH]c1C | -36.1% | 79.6% | -8.4% | 5.1%
COC(=O)CCNC(=O)N1CCN(c2nnc(C)c3c(C)n(-c4ccc(Cl)cc4)nc23)CC1 | 1.5% | -10.6% | / | 1.7%
Cc1ccc(C(=O)CSc2nccn2-c2ccccc2)cc1 | -10.4% | 28.2µM* | 3.3% | ?
Cc1cccc(CSC2=CS(=O)(=O)c3ccccc3N2)c1 | -2.1% | 1.4% | -0.6% | ?
CS(=O)(=O)N1CCc2cc(C(=O)Nc3ccc(S(N)(=O)=O)cc3)ccc21 | 5.7% | -3.2% | / | 0.8%
Cn1c(=O)[nH]c2cc(-c3noc(-c4ccc(Br)cc4)n3)ccc21 | 1.5% | -10.3% | -4.0% | -2.8%
COc1cccc(C(=O)O/N=C(\N)c2ccccn2)c1OC | 10.3% | 0.7% | -9.5% | 7.94µM*
SMILES | GLP1R cytotox | ClpP mod | GLP-1R agonist | GLP-1R inv ag
COc1ccc(CNC(=O)C2CCCN(S(=O)(=O)c3ccc4c(ccn4C)c3)C2)c(OC)c1 (centres undefined) | 3.8% | -7.8% | / | -20.0%
CCCCOC(=O)C1=C(C)NC(=O)NC1c1cccc([N+](=O)[O-])c1 (centres undefined) | -6.9% | -0.6% | 9.0% | 1.2%
CC(C)c1cccc(NC(=O)COC(=O)c2ccccc2OCc2cccc(Br)c2)c1 | / | -13.3% | / | /
O=C(CCCN1CCN(c2ccc(F)cc2)CC1)NC1c2ccccc2CSc2ccccc21 (centres undefined) | / | / | 7.3% | /
CC(=O)c1cccc(NC(=O)c2ccc(NC(=O)CC3SC(N4CCCCC4)=NC3=O)cc2)c1 (centres undefined) | 10.6% | 22.4µM* | -2.4% | 12.1%
COc1ccccc1C(=O)NC(CCSC)C(=O)NNC(=O)c1ccccc1O (centres undefined) | 4.1% | ? | -5.8% | ?
OC1C(Br)=Cc2ccccc21 (centres undefined) | / | -1.6% | / | /
COCCCn1c2nc3ccccc3nc2c2c(=O)n(CC3CCCO3)cnc21 (centres undefined) | 1.7% | 12.6µM* | 3.3% | 32.0%
COc1ccc(OC)c(/C=C/c2cc3ccccc3cn2)c1 | / | -24.6% | / | /
CN(C)C=NC(=O)c1ccc(N2CCN(c3ncc(C(F)(F)F)cc3Cl)CC2)cc1 | 26.6% | 25.1µM* | 2.9% | 11.6%
